Experimental data as given in PubChem BioAssay (NCI).
About 79,000 compounds went through this panel and 15% of them were active in at least one assay; those are over-represented in the sample as a whole. A number with no mark means an inactive call. Calls of active or inactive are those of the source. No stated cut-off is given here; in the data, active means growth inhibition above about 70%; inactive means the rest. Where a SMILES comes first, the peptide text is derived from it. The star is where a group is joined. Cbz = O=C(OCc1ccccc1)*

Tests used:
[1] = NCI Yeast Anticancer Drug Screen. Data for the rad50 strain (AID 155);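 further: 0% = growth of vehicle-only cultures of the same strain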; details: S. cerevisiae rad50 strain growth inhibition; at 50.0 µM; hits give high values
Method in brief: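 Readout: growth inhibition relative to vehicle-treated cultures. Compound exposure was carried out in a genetically defined yeast strain deficient in DNA damage repair.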

[2] = NCI Yeast Anticancer Drug Screen. Data for the mec2-1 strain (AID 157); details: S. cerevisiae mec2-1 strain, at 50.0 µM, hits give high values
Method in brief: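 Test agents were screened against the mec2-1 yeast strain, with defined DNA repair or cell cycle alteration. Growth was scored as inhibition against vehicle-only controls.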

[3] = NCI Yeast Anticancer Drug Screen. Data for the sgs1 mgt1 strain (AID 161);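 further: 0% = growth of cultures given vehicle only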; details: S. cerevisiae sgs1 mgt1 strain, at 50.0 µM, hits give high values
Method in brief: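 Mutant yeast exposed to compound; growth scored against vehicle-only wells.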

[4] = NCI Yeast Anticancer Drug Screen. Data for the cln2 rad14 strain (AID 165);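 further: 0% = growth equal to vehicle treated cultures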; details: S. cerevisiae cln2 rad14 strain, at 50.0 µM, hits give high values
Method in brief: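 Growth of compound-exposed yeast (cln2 rad14 genotype) measured and expressed as inhibition relative to vehicle.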

[5] = NCI Yeast Anticancer Drug Screen. Data for the bub3 strain (AID 167); details: S. cerevisiae bub3 mutant strain, at 50.0 µM, hits give high values
Method in brief: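 Readout: yeast growth inhibition, expressed relative to vehicle-only wells. The test organism is a mutant strain from a panel with lesions in DNA repair or checkpoint genes.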

[6] = NCI Yeast Anticancer Drug Screen. Data for the mlh1 rad18 strain (AID 175); details: S. cerevisiae mlh1 rad18 strain growth inhibition; at 50.0 µM; hits give high values
Method in brief: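 In this whole-cell yeast screen, a strain with altered DNA damage repair is challenged with compound, and its growth is measured against matched vehicle-treated controls.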

Compound	growth inhibition [1]	growth inhibition [2]	growth inhibition [3]	growth inhibition [4]	growth inhibition [5]	growth inhibition [6]
CC(C)(C)OC(=O)NC(Cc1ccccc1)OCc1ccccc1 (stereo unspecified)	-11.3%	-25.2%	-0.05%	11.8%	-15.4%	-19.7%
C/C1=C/C2=CC(C)C[C@@H]2C(=O)[C@]2(C)C(=O)CC(C)(C)[C@H]2CC1=O (stereo partly specified)	5.5%	-8.6%	22.4%	5%	-13.6%	-87.3%
O=C1C(=O)c2ccccc2C(O)=C1CC=C(Cl)Cl	-3.9%	5.5%	-5.6%	-33.1%	29.9%	-33.6%
Cc1ccc2c(c1)[nH]c(=S)n2C=C1C(=O)CC(C)(C)CC1=O	-40%	-63.3%	-33.8%	9.05%	-21.6%	-9.25%
CC(C)SSC(=O)N1CCCC1C(=O)O (stereo unspecified)	-1.6%	3.05%	-5.45%	-30.9%	-1%	-1.7%
O=C(O)c1ccc2ncc(-c3ccccc3)nc2c1	5.3%	11.7%	2.35%	-31.1%	-7.4%	16.4%
CSc1nc(NC2OC(COC(C)=O)C(OC(C)=O)C(OC(C)=O)C2OC(C)=O)c2c(n1)OCC2=O (stereo unspecified)	2.65%	-13.7%	-38%	28.2%	30.9%	18.1%
CS(=O)(=O)OCCN(CCOS(C)(=O)=O)c1ccc(N=Nc2ccccc2C(=O)O)cc1	27.9%	21.9%	21.6%	24.8%	19.1%	32.4%
CC(C)(C)OC(=O)CC1(O)CCCCC1	4.15%	-5.9%	-6.05%	4.75%	4%	8.05%
COc1cc(C)n2nnnc2n1	9.5%	-6.2%	0.2%	-15.8%	1.3%	-9.4%
Fc1ccc(F)c(C2SCc3nc4ccccc4n32)c1 (stereo unspecified)	19.4%	19.1%	33.1%	25.1%	16.6%	24.6%
C[N+](C)(C)CCOC(=O)C(c1ccccc1)C1(O)CCCC1 (stereo unspecified)	33.6%	-16.1%	12.7%	-24.4%	-1.7%	22.3%
O=C(O)/C=C/C=C/c1ccccc1	8.9%	8.95%	49.9%	-2.7%	16.4%	32.8%
O=C(O)C1CC2CC2C1 (stereo unspecified)	2.6%	12%	-2.8%	9.9%	16.1%	9.1%
N/C=N/OCc1ccccc1	10%	5.05%	9%	4.7%	-3.75%	5.75%
CC(O)C(NC(=O)C(Cc1ccc(O)cc1)NC(=O)OCc1ccccc1)C(=O)O (stereo not drawn) (Cbz-Tyr-Thr-OH; configuration not given here)	-9.65%	-4.25%	-2.05%	-35.8%	-4.85%	-0.7%
CCOC(=O)CN1C(=O)CSC1=S	42%	-3.85%	24.3%	22.4%	61.4%	31.1%
CC(=O)Nc1nc(C)c(CC/C=C/c2ccc([N+](=O)[O-])cc2)c(Cl)n1	8.9%	32.9%	38%	-6.35%	27.2%	53%
CC12CCC3c4ccc(O)cc4CCC3C1CC(OC1OC(C(=O)O)C(O)C(O)C1O)C2O (stereo unspecified)	31.6%	5.9%	13.5%	2.4%	2.4%	22.2%
O=C(COc1ccccc1Cl)N1N=C(c2ccccc2)CC1(O)c1ccccc1 (stereo unspecified)	-4.25%	10.1%	25%	8.35%	19.6%	15.9%
CCC(CO)N1CNC(=S)NC1 (stereo unspecified)	-4.8%	-14.1%	4.85%	0.8%	4.7%	0.3%

Compound	growth inhibition [1]	growth inhibition [2]	growth inhibition [3]	growth inhibition [4]	growth inhibition [5]	growth inhibition [6]
CC1CCOC(/C=C/c2ccccc2)O1 (stereo unspecified)	-7.9%	-6.7%	5.7%	30.1%	40.8%	-1.75%
COC(=O)C(c1ccccc1)C(CBr)(OC)c1ccccc1 (stereo unspecified)	18.8%	8.85%	12.5%	15.8%	13.6%	27.1%
Cc1c2ccccc2nc(CSc2n[nH]c(=S)s2)[n+]1[O-]	-8.55%	18.6%	8%	-44.5%	8.5%	20%
CC1(C)CC(C)(C)[P+]1(C)c1ccccc1	-0.35%	16.4%	12.8%	-3.45%	15.6%	10.1%
COC(=O)C(Cc1cn(C(C)=O)c2ccccc12)P(=O)(OC)OC (stereo unspecified)	-13.3%	-40.1%	-5.25%	13%	25.4%	-11.8%
COc1cc(/C=C/C(=O)Oc2ccccc2)ccc1C(=O)O/C=C/c1ccccc1	3.65%	-4.7%	1.85%	21.4%	-5.15%	13.5%
COc1ccc(N2C(=O)CCC2=O)cc1	-7.8%	0.25%	-7.7%	-6.15%	-9.9%	4.9%
CCOC(=O)C(C)(C(=O)OCC)C(C)Cc1cccc2ccccc12 (stereo unspecified)	-12.6%	0.95%	-4.45%	-31.4%	-7.15%	-3.6%
CC(Nc1cc(Cl)ccc1C(=O)O)C(=O)O (stereo unspecified)	0.9%	14.7%	-9.75%	-40.1%	-11.2%	-8.05%
O=C(O)c1c2c(nc3ccccc13)CCC2	2.55%	-9.75%	6.35%	-14.5%	12.2%	-8.4%
NNC(=O)Nc1ccccc1	3.8%	5.55%	-0.5%	-13.6%	-2.4%	-3.15%
CCCCCCCCCCCCCCCCC(=O)O	-12.9%	-15.8%	-22.6%	-27.8%	16.8%	-7.85%
Cc1ccnc(-n2c(N)cc(=O)[nH]c2=S)c1	-7.15%	1.3%	10.6%	-17.4%	27.6%	5.55%
C[N+](C)(C)C/C=C/C[N+](C)(C)C	9.85%	-3.1%	-5.95%	-22.3%	0.85%	1.85%
CCC(CC)COC(=O)CC(C)=O	18.2%	52.9%	6.9%	86.8% (active)	28.2%	33.4%
CCOC(=O)Nc1nc2ccccc2n1CN1CCOCC1	-32.1%	-11.9%	-18.9%	-14.9%	-5.35%	-7.8%
Cc1c2sc3ccccc3[nH]c2nc2[nH]c3ccccc3sc12	-24.9%	-10.7%	-25.1%	2.35%	11%	0.95%
Nc1ccc(C(=O)Nc2ccc3c(ccc4ccccc43)c2)cc1	-5.8%	2.35%	13.8%	1.75%	-12.9%	2.35%
CCCCN(CCCC)C(=O)/C=C\C(=O)O	-6.6%	1%	-0.2%	28.1%	-1.2%	4.9%
N#Cc1c(-c2ccc([N+](=O)[O-])cc2)c(C#N)c(=O)n(NS(=O)(=O)c2ccccc2)c1-c1ccccc1	7.1%	13.3%	-2.45%	4.05%	6.25%	26.4%
